Test [1] in a line: Cytotoxicity counterscreen for inhibitors of SARS-CoV-2 cell entry (AID 1645845). Also: nearly all actives have a fitted effect of over 50% in size. Conditions: cell viability (SARS-CoV-2 entry assay cells); series mostly up to 57.1 µM. Summed up: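 After a 15 min room-temperature ATPLite 1step step, luminescence reflected ATP remaining in HEK293-ACE2 cells exposed to compound for 1 h plus 48 h at 37 C, with percent activity set by cell and no-cell controls.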

Test [2] in a line: Primary qHTS to identify inhibitors of SARS-CoV-2 cell entry (AID 1645846). Also: nearly all actives have a fitted effect of over 45% in size. Conditions: SARS-CoV-2 pseudovirus cell entry assay, luminescence; activity change, negative = inhibition: at 57.1 µM (top of the series) unless noted. Summed up: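 Entry measured by luciferase signal 48 h after adding SARS-CoV-2-S pseudotyped MLV particles to HEK293-ACE2 cells preincubated 1 h with compounds. Normalisation: bald particles and spike particles.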

Structures are written as SMILES. Records with an inconclusive call do not appear. Activity calls are given as the source filed them. Calls follow the shape of the full dose curve. Square brackets hold non-standard residues; d marks the D form. Peptide text beside a SMILES is read from it.
Potency is read from the fitted curve at half-maximal effect.

With `COc1cccc(OCCCN)c1-c1cc(Nc2cnc(C#N)cn2)n[nH]1`, the Potency entry in test [1] is “inactive”. In test [2], the activity change, negative = inhibition was -33%.
Consider `CN(C)Cc1ccc(S(=O)(=O)n2ccc(/C=C/C(=O)NO)c2)cc1`, for which the Potency in test [1] was 31.6 µM (active). Further, the activity change, negative = inhibition in test [2] amounted to 2%.
In the same order, the values of `CC(C)Oc1ccc(-c2nn([C@@H](C)c3oc4ccc(F)cc4c(=O)c3-c3cccc(F)c3)c3ncnc(N)c23)cc1F` are “inactive” and -16.7%.
In the same order, the values of `Cc1ccc(-c2nc(N)nc3c2nnn3Cc2cccc(CO[C@H]3CCOC3)n2)o1` are “inactive” and -15.2%.
Taken in the same sequence, the figures for `CN[C@@H](C)C(=O)N[C@H](C(=O)N1CCC[C@H]1c1nc(C(=O)c2ccc(F)cc2)cs1)C1CCCCC1` were “inactive” and -6.26%.
For the compound `O=C(NC[C@H](O)CN1CCc2ccccc2C1)c1ccnc(NC2CCC2)c1`, the Potency entry in test [1] is “inactive”. For the same compound, the activity change, negative = inhibition in test [2] turned out to be 4.47%.
`C[C@@H]1C(=O)OC2[C@H](O)[C@]34[C@H]5C[C@@H](C(C)(C)C)[C@]36[C@@H](OC(=O)[C@@H]6O)O[C@@]4(C(=O)O5)[C@]21O` (stereo partly drawn): the Potency entry in test [1] was “inactive”. For the same compound, the activity change, negative = inhibition in test [2] is -20.5%.
Turning to `C=CC(=O)N1C[C@H](Nc2ncnc3[nH]ccc23)CC[C@@H]1C`, the Potency entry in test [1] and in test [2] was “inactive” each time.
With `Nc1ncnc2c1C(=O)N(c1ccc(C3CCC(CC(=O)O)CC3)cc1)CCO2` (stereo not drawn), in test [1], the Potency result was “inactive”. Besides, the activity change, negative = inhibition in test [2] is -0.016%.
In the same order, the values of `CC1(N)CCN(c2cnc(-c3cccc(Cl)c3Cl)c(N)n2)CC1` are “inactive” and -2.57% [at 27.1 µM].
Regarding `Cc1ccc(NC(=O)c2ccc(CN3CC[C@H](N(C)C)C3)c(C(F)(F)F)c2)cc1Nc1nccc(-c2cncnc2)n1`, in test [1], the Potency result was “inactive”. Besides, in test [2], the activity change, negative = inhibition is -12% [at 27.1 µM].
On to `CC1(C)OC2=C(C(=O)c3ccccc3C2=O)[C@H](NCc2ccccc2)[C@@H]1O`, for which the Potency in test [1] is 10 µM (active); in test [2], 3.16 µM (active).
As for `CO[C@H]1/C=C/O[C@@]2(C)Oc3c(C)c(O)c4c(O)c(c(/C=N/N5CCN(C)CC5)c(O)c4c3C2=O)NC(=O)/C(C)=C\C=C\[C@H](C)[C@H](O)[C@@H](C)[C@@H](O)[C@@H](C)[C@H](OC(C)=O)[C@@H]1C`, in test [1], the Potency entry is “inactive”. The activity change, negative = inhibition in test [2] was -0.679%.
In the case of `COc1cc2ncnc(Nc3cccc(Cl)c3F)c2cc1OC(=O)N1CCN(C)C[C@H]1C`, the Potency result in test [1] is “inactive”. Moreover, in test [2], the activity change, negative = inhibition is -27.8%.
Turning to `Cc1nc(NC(=O)N2CCC[C@H]2C(N)=O)sc1-c1ccnc(C(C)(C)C(F)(F)F)c1`, in test [1], the Potency result is “inactive”. For the same compound, the activity change, negative = inhibition in test [2] is -35.1%.
With `Cc1cn(CCN2CCN(c3ccccc3-c3cc(C#N)cc(C(=O)NCCCN4CCCC4)c3)CC2)c2ccccc12`, the Potency in test [1] is 35.5 µM (active); in test [2] it was 17.8 µM (active).
As to `Fc1ccc(-c2nc(-c3ccccc3F)[nH]c2-c2ccncc2)cc1`, the Potency result in test [1] was “inactive”. For the same compound, the activity change, negative = inhibition in test [2] was -6.32%.
For the compound `CC1Oc2cc(cnc2N)-c2c(nn(C)c2C#N)CN(C)C(=O)c2ccc(F)cc21` (stereo not drawn), the Potency result in test [1] was “inactive”. Moreover, the activity change, negative = inhibition in test [2] was -19.3%.
With `COc1cc2ncnc(Oc3cccc(NC(=O)Nc4cc(C(C)(C)C(F)(F)F)on4)c3)c2cc1OC`, the Potency result in test [1] is “inactive”. In addition, the activity change, negative = inhibition in test [2] was -20.7%.
Take `Cc1ccc(NC(=O)[C@H]2CCCN(C(=O)c3c(C)cccc3F)[C@H]2c2ccc(NC3CCCC3)cc2)cc1C(F)(F)F`: the Potency entry in test [1] was “inactive”. Besides, the activity change, negative = inhibition in test [2] was -27.6%.
Taken in the same sequence, the figures for `C[C@@H]1CC(=O)Nc2cccc(-c3cnn(C(C)(C)C)c3)c2N1` were “inactive” and -17.2%.
`COc1cc(OC)c2c(=O)[nH]c(-c3cc(C)c(OCCO)c(C)c3)nc2c1`: the Potency result in test [1] and in test [2] was “inactive” throughout.
In the case of `CC(C)C[C@@H]1NC(=O)[C@@H](C(C)C)NC(=O)[C@@H]2CCCN2C(=O)[C@@H](CC(=O)O)NC(=O)[C@@H](Cc2c[nH]c3ccccc23)NC1=O` (cyclo(L[dW][dD]P[dV])), in test [1], the Potency entry was “inactive”. Moreover, the activity change, negative = inhibition in test [2] was -6.47%.
On to `COc1ccc2[nH]c(C(=O)N3CCC(CC(C)(C)O)CC3)cc2c1`, for which the Potency entry in test [1] and in test [2] was “inactive” in each case.
Regarding `CC(C)N(CCCNC(=O)Nc1ccc(C(C)(C)C)cc1)C[C@H]1O[C@@H](n2ccc3c(N)ncnc32)[C@H](O)[C@@H]1O`, the Potency entry in test [1] was “inactive”. The activity change, negative = inhibition in test [2] was -9.11%.
Take `Cc1[nH]nc(C(F)(F)F)c1Cc1sc2c(c1C(=O)N1C[C@](C)(O)CO1)c(=O)n(C)c(=O)n2C(C)C`: the Potency entry in test [1] is “inactive”. Moreover, the activity change, negative = inhibition in test [2] is -25.9%.
Consider `COc1ccccc1C(=O)Nc1cc2c(cc1N1CCCCC1)n(C)c(=O)n2C`, for which the Potency entry in test [1] is “inactive”. In addition, the activity change, negative = inhibition in test [2] was -21.1%.
In the same order, the values of `O=C(Nc1ccccc1)Nc1ccc(-c2ccc(C(=O)[C@@H]3CCC[C@H]3C(=O)O)cc2)cc1` are “inactive” and -45.3%.
In the case of `CC1(C(=O)O)CCC2(C)CCC3(C)C(=CC(=O)C4C5(C)CCC(OC6OC(C(=O)O)C(O)C(O)C6OC6OC(C(=O)O)C(O)C(O)C6O)C(C)(C)C5CCC43C)C2C1` (stereo not drawn), the Potency entry in test [1] and in test [2] was “inactive” each time.

The values above are taken from PubChem BioAssay (NCATS).
